Assay [1] can be described thus: Her2 expression decrease, cell viability multiplex – SKBR3 breast tumor cells, AlphaScreen, ATP viability, primary screen (AID 461;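 active means Her2 level under about 52% in both replicate screens, with viability over 70% of control, limit read from the data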;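 on Her2 level: lower value means less Her2 protein in the cells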;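 on viability: percent of carrier control wells set as 100% viability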). The note with it: SKBR3 Her2 protein level, 18-24 h, measured here: SKBR3 viability, ATP luminescence, at 10 µM. (In general: Bead proximity is the source of the signal in Alpha formats.)
In assay [2] the target is Receptor tyrosine-protein kinase erbB-2 (Homo sapiens) (UniProt P04626). The description is as above. Conditions: 18-24 h, at 10 µM, stronger effect = lower value.
Assay [3] can be described thus: reduced viability of SK-BR-3 breast cancer cells – cell-based, 24 h, human, pilot screen (AID 572).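 Further: compound exposure lasted between 18 and 24 h rather than exactly 24 h; 100% = carrier-treated control wells.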 The note with it: SK-BR-3 viability, CellTiter-Glo luminescence, at 10 µM, stronger effect = lower value.
The nature of assay [4]: H69AR cell proliferation blockers – human, duplicate replicates, primary screen (AID 580;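 active means viability at or under a set limit in both replicates, limit being median viability minus 3 SD, cut at about 48% in these data, passing the limit was not always enough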;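 further: 100% = mean luminescence of untreated wells and 0% = no signal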). The note with it: H69AR lung tumor cells viability, ATP luminescence, 72 h; at 10 µM; stronger effect = lower value.
Assay [5] in a line: MRP1 drug-resistance reversers in H69AR cells – cell-based, doxorubicin co-treatment, pilot screen (AID 601;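 active means viability loss from added drug above about 55%, and viability with drug at most 40%, in both replicates, limit read from the data, passing the limit was not always enough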). Conditions: CellTiter-Glo, 72 h, at 10 µM; for differential viability (reversal): stronger effect = higher value.
The nature of assay [6]: yeast transport mutant growth inhibition pilot in 384-well plates, post-Golgi transport modulator project (AID 636; in the data active means inhibition above about 31%). The note with it: absorbance 615 nm, about 18 h, stronger effect = higher value.
The nature of assay [7]: growth suppression of yeast trafficking mutant, preliminary HTS, modulators of trafficking downstream of Golgi apparatus project, 1536-format plate, OD 615 nm (AID 637; in the data active means inhibition above about 30%). Conditions: yeast transport mutant growth, absorbance 615 nm, 18 h; stronger effect = higher value.
The mark [8] stands for this setting: H69AR cells + 2 uM doxorubicin, measured here: viability with 2 uM doxorubicin, stronger effect = lower value.
Setting [9] is: H69AR cells, compound alone cytotoxicity.

Active and inactive are the calls of the source.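 How the source made its calls, unless noted: active means viability at or below 10% of carrier control in both of two separate runs; inconclusive means viability at or below 10% in only one of the two runs; inactive means the rest.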

Consider 17 compounds from PubChem BioAssay.

A word on the viability: it is a read-out of living cells in per cent, often relative to untreated cells. As usually defined, the inhibition is the relative decrease from the control value, in per cent.

Receptor tyrosine-protein kinase erbB-2 (Homo sapiens), sequence (P04626 whole entry, looked up): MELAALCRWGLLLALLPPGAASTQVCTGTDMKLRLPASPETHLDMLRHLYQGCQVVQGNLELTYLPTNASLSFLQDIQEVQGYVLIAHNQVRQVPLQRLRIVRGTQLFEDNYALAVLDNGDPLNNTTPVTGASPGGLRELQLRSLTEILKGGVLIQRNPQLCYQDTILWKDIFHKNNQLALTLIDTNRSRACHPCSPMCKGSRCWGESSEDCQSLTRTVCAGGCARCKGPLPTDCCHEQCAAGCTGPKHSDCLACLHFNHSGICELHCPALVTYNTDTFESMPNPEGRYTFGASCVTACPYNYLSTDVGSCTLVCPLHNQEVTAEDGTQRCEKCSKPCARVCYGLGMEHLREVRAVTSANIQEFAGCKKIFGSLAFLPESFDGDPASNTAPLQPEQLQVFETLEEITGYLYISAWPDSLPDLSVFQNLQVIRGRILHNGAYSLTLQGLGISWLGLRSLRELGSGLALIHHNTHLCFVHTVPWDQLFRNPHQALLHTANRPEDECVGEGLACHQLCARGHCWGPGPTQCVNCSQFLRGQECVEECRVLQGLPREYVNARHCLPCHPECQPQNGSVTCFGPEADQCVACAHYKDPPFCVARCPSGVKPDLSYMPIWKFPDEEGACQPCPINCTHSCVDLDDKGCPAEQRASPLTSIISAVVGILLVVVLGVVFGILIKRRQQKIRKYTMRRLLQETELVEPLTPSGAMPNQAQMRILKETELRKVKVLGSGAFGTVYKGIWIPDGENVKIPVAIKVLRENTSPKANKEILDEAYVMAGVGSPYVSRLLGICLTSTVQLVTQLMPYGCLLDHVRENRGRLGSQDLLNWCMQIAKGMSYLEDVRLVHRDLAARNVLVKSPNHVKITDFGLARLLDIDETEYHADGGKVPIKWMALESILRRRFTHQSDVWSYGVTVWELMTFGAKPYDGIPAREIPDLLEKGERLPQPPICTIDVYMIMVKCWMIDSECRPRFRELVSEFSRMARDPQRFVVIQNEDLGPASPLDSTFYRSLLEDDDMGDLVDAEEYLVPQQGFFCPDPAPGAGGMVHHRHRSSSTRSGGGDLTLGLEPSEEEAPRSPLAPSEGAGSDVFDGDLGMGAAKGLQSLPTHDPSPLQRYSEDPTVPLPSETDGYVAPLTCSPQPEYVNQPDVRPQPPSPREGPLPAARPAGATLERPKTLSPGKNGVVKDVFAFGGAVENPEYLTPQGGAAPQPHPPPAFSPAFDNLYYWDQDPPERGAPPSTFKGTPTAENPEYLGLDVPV

In the case of `COc1cc2c(N3CCOCC3)cc(O)c(CC(=O)Nc3ccccc3)c2cc1OC`, the viability in assay [1] was 90.5%; in assay [3] it was 90.5% (inactive); in assay [4] it was 75.3% (inactive); in assay [5] (setting [8]), 89.3%; in assay [5] (setting [9]), 75.3%. Further, the Her2 level in assay [2] is 98.5% (inactive). In addition, the differential viability (reversal) in assay [5] (H69AR cells + 2 uM doxorubicin) was -14% (inactive). Moreover, the inhibition in assay [6] is -5.32% (inactive); in assay [7] it was -6.89% (inactive).

`CCOc1ccc2nc(NC(=O)C(NS(=O)(=O)c3cccs3)C(C)C)sc2c1` (stereo not drawn): the viability was 116% in assay [1]; 116% (inactive) in assay [3]; 86.7% (inactive) in assay [4]; 75% in assay [5] (setting [8]); 86.7% in assay [5] (setting [9]). Also, the Her2 level in assay [2] is 68.5% (inactive). Besides, the differential viability (reversal) in assay [5] (H69AR cells + 2 uM doxorubicin) was 11.7% (inactive). The inhibition is 0% (inactive) in assay [6] and -1.9% (inactive) in assay [7].

With `CS(=O)(=O)c1ncc(Cl)c(C(=O)Nc2ccc(N3CCOCC3)cc2)n1`, the viability in assay [1] is 201%; in assay [3] it was 201% (inactive); in assay [4] it was 0.715% (active); in assay [5] (setting [8]), 0.36%; in assay [5] (setting [9]) it was 0.715%. Also, the Her2 level in assay [2] is 8% (active). Also, in assay [5] (H69AR cells + 2 uM doxorubicin), the differential viability (reversal) is 0.355% (inactive). Moreover, the results for the inhibition in assay [6] and in assay [7] were -4.21% (inactive) and 3.65% (inactive), respectively.

Regarding `Nc1nonc1C(=O)NCCNCc1cc(Br)ccc1OCc1ccccc1F`, the viability is 97.5% in assay [1]; 97.5% (inactive) in assay [3]; 66.8% (inactive) in assay [4]; 68.4% in assay [5] (setting [8]); 66.8% in assay [5] (setting [9]). In assay [2], the Her2 level was 78.5% (inactive). Also, the differential viability (reversal) in assay [5] (H69AR cells + 2 uM doxorubicin) is -1.58% (inactive). Also, the inhibition in assay [6] was -5.87% (inactive); in assay [7], -6.13% (inactive).

With `CCOC(=O)c1cnc(-n2nc(C)cc2C)nc1NC(C)c1ccccc1` (stereo not drawn), the viability in assay [1] is 153%; in assay [3] it was 153% (inactive); in assay [4], 10.1% (active); in assay [5] (setting [8]), 11.3%; in assay [5] (setting [9]), 10.1%. The Her2 level in assay [2] is 65% (inactive). Further, in assay [5] (H69AR cells + 2 uM doxorubicin), the differential viability (reversal) is -1.17% (inactive). For the same compound, the inhibition in assay [6] is -3.16% (inactive); in assay [7] it was 14.3% (inactive).

Take `Cn1c(-c2ccc(C(C)(C)C)cc2)n[nH]c1=S`: the viability in assay [1] is 106%; in assay [3], 106% (inactive); in assay [4] it was 82.1% (inactive); in assay [5] (setting [8]), 80.4%; in assay [5] (setting [9]), 82.1%. Also, the Her2 level in assay [2] was 106% (inactive). In addition, the differential viability (reversal) in assay [5] (H69AR cells + 2 uM doxorubicin) is 1.74% (inactive). Also, the figures for the inhibition in assay [6] and in assay [7] were -4.68% (inactive) and -2.13% (inactive), respectively.

As to `Cc1ccc(C(C)C)c(OCc2nnc(SCC(=O)Nc3ncc(C)s3)n2C)c1`, the viability was 89.5% in assay [1]; 89.5% (inactive) in assay [3]; 41.1% (active) in assay [4]; 39.7% in assay [5] (setting [8]); 41.1% in assay [5] (setting [9]). In assay [2], the Her2 level was 86% (inactive). The differential viability (reversal) in assay [5] (H69AR cells + 2 uM doxorubicin) is 1.44% (inactive). Further, the figures for the inhibition in assay [6] and in assay [7] were 0% (inactive) and -5.48% (inactive), respectively.

Turning to `CC(C)Cc1nc(N2CCN(C(=O)c3ccco3)CC2)c(C#N)c2c1CCC2`, the viability is 172% in assay [1]; 172% (inactive) in assay [3]; 84.5% (inactive) in assay [4]; 81.5% in assay [5] (setting [8]); 84.5% in assay [5] (setting [9]). In addition, the Her2 level in assay [2] was 93% (inactive). Besides, in assay [5] (H69AR cells + 2 uM doxorubicin), the differential viability (reversal) was 2.99% (inactive). For the same compound, the inhibition in assay [6] was -6.71% (inactive); in assay [7], 1.15% (inactive).

`COc1cccc(-c2nnc3sc(C4CCCCC4)nn23)c1`: the viability is 83% in assay [1]; 83% (inactive) in assay [3]; 63.4% (inactive) in assay [4]; 33.5% in assay [5] (setting [8]); 63.4% in assay [5] (setting [9]). The Her2 level in assay [2] was 53.5% (active). In addition, the differential viability (reversal) in assay [5] (H69AR cells + 2 uM doxorubicin) was 29.9% (inactive). For the same compound, the inhibition in assay [6] was -1.58% (inactive); in assay [7], 11% (inactive).

For the compound `N#C/C(=C(/O)COC(=O)CCC1CCCCC1)c1nc2ccccc2[nH]1`, the viability in assay [1] was 126%; in assay [3], 126% (inactive); in assay [4], 38.1% (active); in assay [5] (setting [8]), 47.9%; in assay [5] (setting [9]) it was 38.1%. Moreover, the Her2 level in assay [2] was 31% (active). Also, the differential viability (reversal) in assay [5] (H69AR cells + 2 uM doxorubicin) was -9.79% (inactive). Also, the inhibition in assay [6] is -4.8% (inactive); in assay [7] it was 2.3% (inactive).

For `ON=C1/C(=N\O)CC2(C/C1=N/O)OCCO2`, the viability in assay [1] is 89%; in assay [3], 89% (inactive); in assay [4], 86.9% (inactive); in assay [5] (setting [8]), 87.7%; in assay [5] (setting [9]) it was 86.9%. For the same compound, the Her2 level in assay [2] was 113% (inactive). Also, in assay [5] (H69AR cells + 2 uM doxorubicin), the differential viability (reversal) is -0.75% (inactive). In addition, the inhibition in assay [6] was -8.27% (inactive); in assay [7], -2.1% (inactive).

Regarding `Cc1cccc(NC(=O)c2cc(NC(=O)c3ccco3)ccc2N2CCCCC2)c1`, the viability was 85% in assay [1]; 85% (inactive) in assay [3]; 65.9% (inactive) in assay [4]; 48% in assay [5] (setting [8]); 65.9% in assay [5] (setting [9]). In addition, the Her2 level in assay [2] was 80.5% (inactive). The differential viability (reversal) in assay [5] (H69AR cells + 2 uM doxorubicin) is 17.8% (inactive). The inhibition in assay [6] was -4.4% (inactive); in assay [7] it was 2.46% (inactive).

With `O=C(Nc1ccc(S(=O)(=O)N2CCCCCC2)cc1)c1ccco1`, the viability in assay [1] is 94.5%; in assay [3], 94.5% (inactive); in assay [4] it was 97.1% (inactive); in assay [5] (setting [8]) it was 94.3%; in assay [5] (setting [9]) it was 97.1%. In assay [2], the Her2 level is 89.5% (inactive). The differential viability (reversal) in assay [5] (H69AR cells + 2 uM doxorubicin) is 2.81% (inactive). The inhibition is -1.17% (inactive) in assay [6] and 6.07% (inactive) in assay [7].

For the compound `COc1cc(C(=O)Nc2nc(-c3cccs3)cs2)cc(OC)c1OC`, the viability is 86% in assay [1]; 86% (inactive) in assay [3]; 22.9% (active) in assay [4]; 37.2% in assay [5] (setting [8]); 22.9% in assay [5] (setting [9]). Besides, in assay [2], the Her2 level is 82% (inactive). In addition, the differential viability (reversal) in assay [5] (H69AR cells + 2 uM doxorubicin) was -14.2% (inactive). Moreover, the figures for the inhibition in assay [6] and in assay [7] were 1.51% (inactive) and 23.6% (inactive), respectively.

As to `COC(=O)c1ccc2c(=O)n(Cc3ccco3)c(SCC(=O)Nc3ccc(C)c(Cl)c3)nc2c1`, the viability was 77.5% in assay [1]; 77.5% (inactive) in assay [3]; 8.06% (active) in assay [4]; 10.3% in assay [5] (setting [8]); 8.06% in assay [5] (setting [9]). For the same compound, the Her2 level in assay [2] was 59.5% (inactive). For the same compound, the differential viability (reversal) in assay [5] (H69AR cells + 2 uM doxorubicin) is -2.23% (inactive). Further, the inhibition in assay [6] is -1.71% (inactive); in assay [7], -2.7% (inactive).

Turning to `COCc1cc(=O)[nH]c(Nc2nc3ccccc3o2)n1`, the viability in assay [1] is 112%; in assay [3] it was 112% (inactive); in assay [4], 30.3% (active); in assay [5] (setting [8]), 39.6%; in assay [5] (setting [9]), 30.3%. The Her2 level in assay [2] was 80% (inactive). For the same compound, the differential viability (reversal) in assay [5] (H69AR cells + 2 uM doxorubicin) is -9.32% (inactive). Also, the results for the inhibition in assay [6] and in assay [7] were -4.27% (inactive) and -6.72% (inactive), respectively.

As for `CC1CCc2nc(NC(=O)CN3CCN(Cc4ccc5c(c4)OCO5)CC3)sc2C1` (stereo not drawn), the viability in assay [1] is 90.5%; in assay [3] it was 90.5% (inactive); in assay [4], 87.8% (inactive); in assay [5] (setting [8]), 73.5%; in assay [5] (setting [9]) it was 87.8%. In addition, in assay [2], the Her2 level is 77.5% (inactive). For the same compound, the differential viability (reversal) in assay [5] (H69AR cells + 2 uM doxorubicin) was 14.3% (inactive). In addition, the inhibition in assay [6] was -0.66% (inactive); in assay [7], 2.1% (inactive).
